These results are taken from PubChem BioAssay.

Each structure is given as a SMILES string. A number with no mark means an inactive call. The rule behind the calls is not given here.

The nature of this assay: inhibitors of hydroxyurea-induced Chk1 phosphorylation, primary screen, imaging, HeLa, phospho-Chk1 nuclear intensity (AID 1187). Note: test concentration not given here. The note with it: hydroxyurea-induced phospho-Chk1 immunofluorescence imaging, higher = more signal.
In the case of `COC(=O)[C@@]1(Cc2ccc(OC)cc2)[C@H]2c3cc(C(=O)N(C)C)n(CCc4ccccn4)c3C[C@H]2CN1C(=O)c1ccccc1`, the z-score was 0.0643.

On to `[N-]=[N+]=NCc1ccccc1[C@@H]1OC(c2ccc(OCCCO)cc2)=N[C@]1(Cc1ccccc1)C(N)=O`, for which the z-score is -0.0798. For `CC#CC(=O)Oc1ccccc1C=CC(=O)OCC` the value was 0.195; for `CCCC[C@@H]1C[C@H]1[C@@H](NC(=O)c1ccco1)c1ccc(-c2ccccc2)cc1`, 0.0955; for `CC(C)CNC(=O)[C@@]1(Cc2ccccc2I)c2ccccc2C(=O)N(C2CCCCC2)[C@H]1c1ccc(CO)cc1`, -0.0021.

For `COc1cc2c(cc1O)C(C1CC1)N(Cc1sc3ccccc3c1Cl)CC2` (stereo unspecified), the z-score was 0.302.
